According to PubChem BioAssay AID1159580 (chemical genetic matrix, 2015):
About 2,000 (36%) of roughly 5,500 compounds were called active. Inconclusive results (about 18%) are left out. Rule as the data show it: active = normalized growth mostly below about 0.91 (no sharp cut-off); inconclusive = no clear call, values can overlap the other calls; inactive = mostly above about 0.92. This is one part of the list.

Experiment: chemical genetic growth profiling, strain panel (AID 1159580);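 also: tested at 20 µM; growth read once vehicle control cultures reached saturation at 30 °C; 1 = growth at the plate median or of vehicle wells; lower values mean less growth of the strain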
Conditions: growth OD

Measured: normalized growth

Cc1cn([C@H]2C[C@H](N=[N+]=[N-])[C@@H](CO)O2)c(=O)[nH]c1=O
inactive: S. cerevisiae deletion strains, locus YJR066W, strain TOR1, active compounds read low 0.932 | S. cerevisiae deletion strains, locus YKL009W, strain mrt4, active compounds read low 0.995 | S. cerevisiae deletion strains, locus YKL068W, active compounds read low 1.01 | S. cerevisiae deletion strains, locus YKL085W, strain MDH1 (second series), active compounds read low 1.01 | S. cerevisiae deletion strains, locus YKL085W, strain MDH1, active compounds read low 1.01 | S. cerevisiae deletion strains, locus YKL160W, strain elf1, active compounds read low 0.975 | S. cerevisiae deletion strains, locus YKL190W, strain CNB1, active compounds read low 1.01 | S. cerevisiae deletion strains, locus YKR001C, strain vps1, active compounds read low 1.02 | S. cerevisiae deletion strains, locus YKR026C, strain gcn3, active compounds read low 0.988 | S. cerevisiae deletion strains, locus YKR091W, strain srl3, active compounds read low 0.999 | S. cerevisiae deletion strains, locus YLL001W, strain dnm1, active compounds read low 0.978 | S. cerevisiae deletion strains, locus YLL026W, active compounds read low 0.996 | S. cerevisiae deletion strains, locus YLL041C, strain sdh2, active compounds read low 0.993 | S. cerevisiae deletion strains, locus YLR027C, strain aat2, active compounds read low 0.99 | S. cerevisiae deletion strains, locus YLR039C, strain RIC1, active compounds read low 0.989 | S. cerevisiae deletion strains, locus YLR058C, strain SHM2, active compounds read low 1.01 | S. cerevisiae deletion strains, locus YLR102C, strain apc9, active compounds read low 1.01 | S. cerevisiae deletion strains, locus YLR113W, strain HOG1, active compounds read low 0.936 | S. cerevisiae deletion strains, locus YLR221C, strain rsa3, active compounds read low 1.02 | S. cerevisiae deletion strains, locus YLR258W, strain gsy2, active compounds read low 0.97 | S. cerevisiae deletion strains, locus YLR262C, strain YPT6 (second series), active compounds read low 0.998 | S. cerevisiae deletion strains, locus YLR262C, strain YPT6, active compounds read low 1.01 | S. cerevisiae deletion strains, locus YLR268W, strain sec22, active compounds read low 1 | S. cerevisiae deletion strains, locus YLR320W, strain mms22, active compounds read low 0.981 | S. cerevisiae deletion strains, locus YLR330W, strain CHS5, active compounds read low 1 | S. cerevisiae deletion strains, locus YLR342W, strain FKS1 (second series), active compounds read low 0.991 | S. cerevisiae deletion strains, locus YLR342W, strain FKS1, active compounds read low 1.01 | S. cerevisiae deletion strains, locus YLR357W, strain rsc2, active compounds read low 0.935 | S. cerevisiae deletion strains, locus YLR370C, strain arc18, active compounds read low 0.98 | S. cerevisiae deletion strains, locus YLR371W, strain rom2, active compounds read low 1.01 | S. cerevisiae deletion strains, locus YLR384C, strain iki3, active compounds read low 1 | S. cerevisiae deletion strains, locus YLR418C, strain cdc73, active compounds read low 1.04 | S. cerevisiae deletion strains, locus YML016C, strain PPZ1, active compounds read low 1 | S. cerevisiae deletion strains, locus YML032C, strain rad52, active compounds read low 1.01 | S. cerevisiae deletion strains, locus YML120C, strain ndi1, active compounds read low 1.01 | S. cerevisiae deletion strains, locus YML124C, strain tub3, active compounds read low 1.01 | S. cerevisiae deletion strains, locus YMR058W, strain fet3, active compounds read low 1.02 | S. cerevisiae deletion strains, locus YMR078C, strain ctf18, active compounds read low 1 | S. cerevisiae deletion strains, locus YMR125W, strain sto1, active compounds read low 0.999 | S. cerevisiae deletion strains, locus YMR129W, active compounds read low 0.99 | S. cerevisiae deletion strains, locus YMR205C, strain PFK2, active compounds read low 0.975 | S. cerevisiae deletion strains, locus YMR223W, strain ubp8, active compounds read low 1 | S. cerevisiae deletion strains, locus YMR231W, strain pep5, active compounds read low 1 | S. cerevisiae deletion strains, locus YMR263W, strain SAP30, active compounds read low 1.01 | S. cerevisiae deletion strains, locus YMR307W, strain GAS1, active compounds read low 1.02 | S. cerevisiae deletion strains, locus YNL067W, strain RPL9B, active compounds read low 1.02 | S. cerevisiae deletion strains, locus YNL071W, strain lat1, active compounds read low 1.01 | S. cerevisiae deletion strains, locus YNL153C, strain GIM3, active compounds read low 1 | S. cerevisiae deletion strains, locus YNL183C, strain NPR1, active compounds read low 0.911 | S. cerevisiae deletion strains, locus YNL209W, strain ssb2, active compounds read low 0.994 | S. cerevisiae deletion strains, locus YNL233W, strain BNI4, active compounds read low 0.991 | S. cerevisiae deletion strains, locus YNL248C, strain rpa49, active compounds read low 0.981 | S. cerevisiae deletion strains, locus YNL250W, strain rad50, active compounds read low 1.02 | S. cerevisiae deletion strains, locus YNL271C, strain bni1, active compounds read low 1.02 | S. cerevisiae deletion strains, locus YNL298W, strain CLA4, active compounds read low 1.02 | S. cerevisiae deletion strains, locus YNL307C, strain MCK1, active compounds read low 1.01 | S. cerevisiae deletion strains, locus YNL322C, strain KRE1 (second series), active compounds read low 0.972 | S. cerevisiae deletion strains, locus YNL322C, strain KRE1, active compounds read low 1 | S. cerevisiae deletion strains, locus YNR049C, strain mso1, active compounds read low 0.996 | S. cerevisiae deletion strains, locus YNR052C, strain pop2, active compounds read low 1.01 | S. cerevisiae deletion strains, locus YOL006C, strain TOP1, active compounds read low 1 | S. cerevisiae deletion strains, locus YOL012C, strain htz1 1.05 | S. cerevisiae deletion strains, locus YOL147C, strain pex11, active compounds read low 1.01 | S. cerevisiae deletion strains, locus YOR001W, strain rrp6, active compounds read low 1.02 | S. cerevisiae deletion strains, locus YOR061W, strain CKA2, active compounds read low 1.01 | S. cerevisiae deletion strains, locus YOR069W, strain VPS5, active compounds read low 1.01 | S. cerevisiae deletion strains, locus YOR070C, strain gyp1, active compounds read low 0.998 | S. cerevisiae deletion strains, locus YOR080W, strain dia2, active compounds read low 0.999 | S. cerevisiae deletion strains, locus YOR083W, strain WHI5, active compounds read low 0.946 | S. cerevisiae deletion strains, locus YOR106W, strain vam3, active compounds read low 0.999 | S. cerevisiae deletion strains, locus YOR136W, strain idh2, active compounds read low 1.02 | S. cerevisiae deletion strains, locus YOR144C, strain elg1, active compounds read low 1.01 | S. cerevisiae deletion strains, locus YOR184W, strain ser1, active compounds read low 1.01 | S. cerevisiae deletion strains, locus YOR231W, strain MKK1, active compounds read low 0.982 | S. cerevisiae deletion strains, locus YOR265W, strain rbl2, active compounds read low 1.01 | S. cerevisiae deletion strains, locus YOR270C, strain vph1, active compounds read low 1.06 | S. cerevisiae deletion strains, locus YOR290C, strain snf2, active compounds read low 0.993 | S. cerevisiae deletion strains, locus YOR316C, strain cot1, active compounds read low 1.01 | S. cerevisiae deletion strains, locus YPL051W, strain arl3, active compounds read low 0.985 | S. cerevisiae deletion strains, locus YPL055C, strain LGE1, active compounds read low 1.03 | S. cerevisiae deletion strains, locus YPL078C, strain atp4, active compounds read low 0.99 | S. cerevisiae deletion strains, locus YPL106C, strain sse1, active compounds read low 0.94 | S. cerevisiae deletion strains, locus YPL240C, strain hsp82, active compounds read low 0.994 | S. cerevisiae deletion strains, locus YPL241C, strain CIN2, active compounds read low 1 | S. cerevisiae deletion strains, locus YPL256C, strain CLN2, active compounds read low 0.942 | S. cerevisiae deletion strains, locus YPR119W, strain clb2, active compounds read low 1.01 | S. cerevisiae deletion strains, locus YPR141C, strain kar3, active compounds read low 1.01 | S. cerevisiae deletion strains, locus YPR163C, strain tif3, active compounds read low 1.01 | S. cerevisiae deletion strains, locus YPR167C, strain met16, active compounds read low 1.01 | S. cerevisiae deletion strains, strain wtn01, active compounds read low 1.01 | S. cerevisiae strains, strain wild type, active compounds read low 1
